RXFP1 antag: antagonists of human relaxin receptor RXFP1; Q9HBX9; HEK293-RXFP1, relaxin-stimulated cAMP HTRF, 30 min; stronger effect = lower value; activity change, negative = inhibition, % at 57.5 µM; hit rate 0.59% among 350,000; AID 1259400;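 active = activity change of -60% or lower, but not beyond a set lower limit; inconclusive = change between -60% and -40%, or beyond the set limit; inactive = change above -40%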; note: % is set by controls: 0 for no effect and ±100 for the full control effect
TSHR antagonist: human thyrotropin receptor antagonism. TSHR-expressing cells, TSH-stimulated cAMP HTRF, 2 h; stronger effect = lower value. AID 504810. activity change, negative = inhibition, % at 11.5 µM. hit rate 0.2% among 330,000. P16473;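 active = activity change below a set negative limit, meaning inhibition stronger than a set level, cut at about -70% in these data; inconclusive = activity change between two set negative limits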; note: % is set by controls: 0 for no effect and ±100 for the full control effect
Target sequence (P16473 whole entry, looked up): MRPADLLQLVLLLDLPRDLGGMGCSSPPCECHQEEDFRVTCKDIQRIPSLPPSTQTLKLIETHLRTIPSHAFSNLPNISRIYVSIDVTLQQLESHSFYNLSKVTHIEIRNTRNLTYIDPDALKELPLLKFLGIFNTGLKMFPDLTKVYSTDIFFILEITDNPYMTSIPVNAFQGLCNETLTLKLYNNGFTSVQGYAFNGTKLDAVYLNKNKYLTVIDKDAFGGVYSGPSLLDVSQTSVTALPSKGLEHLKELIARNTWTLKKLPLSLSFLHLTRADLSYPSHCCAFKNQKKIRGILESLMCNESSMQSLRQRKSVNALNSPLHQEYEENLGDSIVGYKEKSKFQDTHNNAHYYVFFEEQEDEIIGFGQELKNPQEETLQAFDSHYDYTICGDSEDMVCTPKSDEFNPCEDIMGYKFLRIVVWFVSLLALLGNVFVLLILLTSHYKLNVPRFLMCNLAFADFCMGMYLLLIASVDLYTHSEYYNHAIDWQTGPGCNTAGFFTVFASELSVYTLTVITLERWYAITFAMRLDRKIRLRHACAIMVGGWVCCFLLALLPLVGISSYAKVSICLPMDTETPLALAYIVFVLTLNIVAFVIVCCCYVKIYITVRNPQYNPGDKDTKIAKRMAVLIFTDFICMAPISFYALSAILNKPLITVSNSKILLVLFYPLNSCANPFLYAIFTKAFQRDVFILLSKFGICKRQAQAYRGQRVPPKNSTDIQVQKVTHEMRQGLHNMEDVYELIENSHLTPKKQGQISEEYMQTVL
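Competitive HTRF cAMP read-out (cryptate anti-cAMP antibody, cAMP-d2; 30 min, room temperature) in freshly harvested TSHR cells. Compounds added before TSH at EC80 (4nM final), followed by 2 hours' incubation at 37 deg C.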
RXFP1 ag: agonists of human relaxin receptor RXFP1; Q9HBX9; hit rate 0.3% among 370,000; AID 2676; HEK293T-RXFP1 cAMP TR-FRET, 30 min; response scale: percent of porcine relaxin response, buffer zero; Potency, µM (doses to about 57.5 µM), for the others: top-dose activation, usual class: activators; active = well fitted activation curve with a large enough effect; inconclusive = small, poorly fitted or top-dose-only effect; note: potency is the fitted concentration of half-maximal effect; % is set by controls: 0 for no effect and ±100 for the full control effect; nearly all actives have a fitted effect of over 60% in size
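Agonist response is measured as cAMP accumulation in an RXFP1-transfected HEK293T line under PDE4 inhibition. Values are scaled between buffer-only and 29 nM porcine relaxin, and EC50s come from standard Hill equation fits.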
gsp antag: gsp mutant antagonism; gsp-mutant cells, cAMP HTRF, 30 min; Potency, µM (titrated, usually from 76.9 µM), without a hit: top-dose activity change, negative = inhibition, usual class: inhibitors; hit rate 0.4% among 340,000; calls by dose curve; cell line not stated here;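 note: intracellular cAMP measured with PDE inhibitor Ro 20-1724 present during compound exposure; potency is the fitted concentration of half-maximal effect; % is set by controls: 0 for no effect and ±100 for the full control effect; nearly all actives have a fitted effect of over 65% in size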
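Measurement of cellular cAMP by homogeneous time-resolved fluorescence following a 30 min compound exposure at 37C. The PDE inhibitor […] was present throughout; the assay buffer was DPBS with 0.05% BSA and 0.005% Tween 20.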
gsp agonist: activates gsp, the McCune-Albright syndrome mutation; gsp mutant cells, cAMP HTRF, 30 min; Potency, µM (top dose mostly 76.9 µM), inactives show at the highest dose activation (cAMP increase), hits mostly activators; hit rate 0.13% among 340,000; active = well fitted activation curve with a large enough effect; inconclusive = small, poorly fitted or top-dose-only effect, or another doubt; inactive = no such curve, though single readings can be large or run the other way; cell line not stated here;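 note: phosphodiesterase inhibitor Ro 20-1724 added with compounds to block cAMP breakdown; potency is the fitted concentration of half-maximal effect; nearly all actives have a fitted effect of over 60% in size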
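Cells in DMEM/10% FBS with G418 were pretreated with compounds in DMSO plus […] (300 uM stock) for 30 min at 37C. cAMP was measured by HTRF (cAMP-d2 plus anti-cAMP antibody-K) after 30 min at room temperature.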
Akt phos inh: Akt phosphorylation inhibition | hit rate 0.32% among 360,000 | AID 651550 | activity change, % for hits at 50 µM | Neuro2A IGF-stimulated pAkt S473 HTRF, 20 min; stronger effect = lower value; in the data active = activity change below about -80%; inconclusive = mostly about -51% to -80%; note: % is set by controls: 0 for no effect and ±100 for the full control effect
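Neuro2A cells in DMEM with 0.5% FBS, overnight at 37 deg C, given compound at single 50 µM final, then IGF (6 nM final) for 20 min at 37 deg C. Lysed; phospho-Akt Ser473 by HTRF after 24 h, 665/615 ratio.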
The depositor's hits bear a star; [ ] = remark or other dose. This is a sample that favours compounds with a hit; in the whole collection about 1.3% have one here.

For COc1ccc(N(Cc2ccccc2)C(=O)CSc2nnc(Cn3nnc4ccccc43)o2)cc1 the results were RXFP1 antag 6, TSHR antagonist -5, RXFP1 ag 0%, gsp antag 28µM*, gsp agonist 25% and Akt phos inh inactive.
For CC(NCC(O)COCCC12CC3CC(CC(C3)C1)C2)c1ccccc1 (stereo unspecified) the results were RXFP1 antag -62*, TSHR antagonist 4, RXFP1 ag 1%, gsp antag 1%, gsp agonist inconclusive and Akt phos inh inactive.
`COc1ccc(-c2cc3nc(-c4ccccc4)cc(N4CCC(O)CC4)n3n2)cc1` gave RXFP1 antag 2, TSHR antagonist -7, RXFP1 ag 15%, gsp antag inconclusive, gsp agonist 9%[15.4 µM] and Akt phos inh inactive.
Screening Cc1ccc(-n2nnnc2C(Cl)c2nnnn2-c2ccc(C)cc2)cc1 returned RXFP1 antag -63*, TSHR antagonist -28, RXFP1 ag 0%, gsp antag 10%, gsp agonist -35% and Akt phos inh inactive.
Screening Cc1ccc(Cl)cc1-n1ncc2c(NCCc3ccccc3)ncnc21 returned RXFP1 antag -28 and RXFP1 ag 0%.
Screening O=C(OCc1nc2ccccc2[nH]1)C12CC3CC(CC(C3)C1)C2 returned RXFP1 antag 4, TSHR antagonist -14, RXFP1 ag 2%, gsp antag 35µM*, gsp agonist 11% and Akt phos inh inactive.
For O=C(NNC(=O)c1ccc(NC(=O)c2ccccc2)cc1)c1ccc(F)cc1 the results were RXFP1 antag 4, TSHR antagonist -10, RXFP1 ag 17%, gsp antag -12%, gsp agonist 18% and Akt phos inh inactive.
Screening CC1(C)CC(=O)C2=C(C1)NC1=C(C(=O)c3ccccc31)C2c1cc([N+](=O)[O-])ccc1O (stereo unspecified) returned RXFP1 antag 23, TSHR antagonist -4, RXFP1 ag inconclusive, gsp antag -12%, gsp agonist 14µM* and Akt phos inh inactive.
`O=C(O)CCCCCCCCCCP(=O)(c1ccccc1)c1ccccc1` gave RXFP1 antag -4, TSHR antagonist -11, RXFP1 ag 0%, gsp antag -22%, gsp agonist 16%[15.4 µM] and Akt phos inh inactive.
`CCOc1ccc(NC(=O)CSc2ccc3nnc(-c4cccnc4)n3n2)cc1` gave RXFP1 antag 11, TSHR antagonist 11, RXFP1 ag 25µM*, gsp antag 15%, gsp agonist inconclusive and Akt phos inh inactive.
`COCCCN1C(=O)C(CC(=O)NC(c2ccccc2)c2ccccc2)CC(C(=O)N2CCCCCC2)=C1C` (stereo unspecified) gave Akt phos inh inactive.
`CCS(=O)(=O)c1ccc(-c2csc(-c3ccccc3Cl)n2)c(Cl)c1Cl` gave RXFP1 antag 4, TSHR antagonist -3, RXFP1 ag 0%, gsp antag 11%, gsp agonist inconclusive and Akt phos inh -128%*.
COC(=O)c1ccc(NC(=O)C(=O)N2CCN(C(=S)Nc3cccc(OC)c3)CC2)cc1 was read as RXFP1 antag 3, TSHR antagonist -3, RXFP1 ag 0%, gsp antag -12%, gsp agonist 7% and Akt phos inh inactive.
For O=C(Oc1cccc(NC(=O)c2ccco2)c1)c1cccc(S(=O)(=O)N2CCCCC2)c1 the results were RXFP1 antag -3, TSHR antagonist 0, RXFP1 ag 0%, gsp antag -6%, gsp agonist -4% and Akt phos inh -116%*.
Cc1ccc(C(=O)Nc2ccccc2Oc2ccccc2)o1 was read as RXFP1 antag -11, gsp antag 1%, gsp agonist inconclusive and Akt phos inh inactive.
`Fc1ccc(CSc2ccc3nnc(-c4cccs4)n3n2)cc1` gave RXFP1 antag 15, TSHR antagonist 0, RXFP1 ag 0%, gsp antag 32µM*, gsp agonist 12% and Akt phos inh inactive.
Screening C=CCNCCOCCOc1ccc(C)cc1[N+](=O)[O-] returned RXFP1 antag 7, TSHR antagonist -1, RXFP1 ag 0%, gsp antag 7%, gsp agonist -5% and Akt phos inh inactive.
For Cc1ncc([N+](=O)[O-])n1CC(=O)Nc1ccc(Br)cc1 the results were RXFP1 antag -19, TSHR antagonist 0, RXFP1 ag 3%, gsp antag -7%, gsp agonist -11% and Akt phos inh inactive.
`CS(=O)(=O)N(CC(=O)Nc1ccc2c(c1)OCO2)Cc1ccccc1` gave RXFP1 antag 11, TSHR antagonist 3, RXFP1 ag 0%, gsp antag 3%, gsp agonist -30% and Akt phos inh inactive.
Screening CCOC(=O)C(=Cc1ccc(Br)cc1)C(=O)OCC returned RXFP1 antag -96*, TSHR antagonist 22, RXFP1 ag 5%, gsp antag -3%, gsp agonist -9% and Akt phos inh inactive.
c1ccc(-n2cnc3cc(NCc4ccncc4)ccc32)cc1 was read as RXFP1 antag 9, TSHR antagonist 3, RXFP1 ag 2%, gsp antag -13%, gsp agonist -6% and Akt phos inh -103%*.
CC(C)Oc1ccc(C2CC(=O)N(c3cccc(Br)c3)C2=O)cc1 (stereo unspecified) was read as RXFP1 antag 1, TSHR antagonist 17, RXFP1 ag 4%, gsp antag -21%, gsp agonist -4% and Akt phos inh inactive.
`CNc1ccc(/C=C(\C#N)C(=O)Nc2ccccn2)cc1[N+](=O)[O-]` gave RXFP1 antag 19, TSHR antagonist 64, RXFP1 ag 18µM*, gsp antag 6%, gsp agonist 56%[15.4 µM] and Akt phos inh inactive.
C=CCNC(=O)/C(C#N)=C/c1ccc(OS(=O)(=O)c2ccc(C)cc2)c(OC)c1 was read as RXFP1 antag -61*, TSHR antagonist -8, RXFP1 ag 3%, gsp antag 6%, gsp agonist -1% and Akt phos inh inactive.
O=C(CCN1CCc2ccccc2CC1)c1ccc2c(c1)OCCO2 was read as RXFP1 antag -65*, TSHR antagonist -25, RXFP1 ag 2%, gsp antag 16%, gsp agonist -16% and Akt phos inh inactive.
